Reference: the supplement of paper PMC11732987, “Enantioselective OTUD7B fragment discovery through chemoproteomics screening and high-throughput optimisation” (Communications Chemistry, 2025)

Columns and labels:
Test in all cases: log2 ratio of Biotin-Ahx-Ub-VS probe labelling (fragment/DMSO); higher = less target engagement (more negative = stronger competition), active = hit call of the paper (q ≤ 0.05, log2 ratio ≤ -1)
Conditions in all cases: compound concentration: 200 uM; treatment time: 3 h
USP42 = molecular target: T1, USP42 (UniProt Q9H9J4)
T1 sequence (whole entry): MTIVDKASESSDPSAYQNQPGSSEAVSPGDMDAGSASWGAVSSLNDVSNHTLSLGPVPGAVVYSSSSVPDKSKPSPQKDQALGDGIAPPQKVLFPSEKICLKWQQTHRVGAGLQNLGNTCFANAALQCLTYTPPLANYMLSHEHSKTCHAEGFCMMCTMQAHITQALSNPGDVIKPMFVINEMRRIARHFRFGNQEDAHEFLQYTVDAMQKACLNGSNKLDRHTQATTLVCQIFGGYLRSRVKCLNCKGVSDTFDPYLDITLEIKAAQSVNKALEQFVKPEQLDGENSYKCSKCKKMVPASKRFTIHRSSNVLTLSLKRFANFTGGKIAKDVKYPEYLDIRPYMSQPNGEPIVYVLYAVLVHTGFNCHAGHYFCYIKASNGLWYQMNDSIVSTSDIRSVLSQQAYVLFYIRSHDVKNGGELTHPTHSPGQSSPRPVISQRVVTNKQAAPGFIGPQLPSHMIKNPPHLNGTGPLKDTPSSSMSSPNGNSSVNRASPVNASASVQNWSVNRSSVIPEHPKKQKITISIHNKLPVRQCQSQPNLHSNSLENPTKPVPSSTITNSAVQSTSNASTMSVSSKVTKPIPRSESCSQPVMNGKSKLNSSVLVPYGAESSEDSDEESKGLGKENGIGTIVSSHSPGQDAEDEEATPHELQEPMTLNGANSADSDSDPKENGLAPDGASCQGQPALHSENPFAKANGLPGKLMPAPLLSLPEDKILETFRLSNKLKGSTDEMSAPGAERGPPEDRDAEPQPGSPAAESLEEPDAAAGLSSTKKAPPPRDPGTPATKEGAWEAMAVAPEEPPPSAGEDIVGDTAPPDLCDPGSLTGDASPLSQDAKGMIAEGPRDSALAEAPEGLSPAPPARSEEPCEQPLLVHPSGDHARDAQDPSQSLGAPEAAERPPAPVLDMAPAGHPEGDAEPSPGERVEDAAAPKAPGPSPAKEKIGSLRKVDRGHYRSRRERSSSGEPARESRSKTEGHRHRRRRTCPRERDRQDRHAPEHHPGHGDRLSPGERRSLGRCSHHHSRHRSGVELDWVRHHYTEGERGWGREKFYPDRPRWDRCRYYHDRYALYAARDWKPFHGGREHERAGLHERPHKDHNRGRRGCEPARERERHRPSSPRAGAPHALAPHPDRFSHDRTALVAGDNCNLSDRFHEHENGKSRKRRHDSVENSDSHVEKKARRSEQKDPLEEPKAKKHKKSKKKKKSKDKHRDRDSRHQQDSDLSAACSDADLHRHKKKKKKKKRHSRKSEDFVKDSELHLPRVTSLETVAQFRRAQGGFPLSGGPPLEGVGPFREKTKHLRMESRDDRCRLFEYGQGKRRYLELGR
Outline: (§1)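 HEK293T lysate (495 µg per sample, in Tris/CHAPS/IGEPAL buffer with protease inhibitors) was exposed in triplicate for 3 h to fragment at 200 µM or to vehicle, then to Biotin-Ahx-Ub-VS at 0.5 µM final for 1 h. Labelled DUBs were enriched on NeutrAvidin, digested with LysC and trypsin, and analysed by diaPASEF LC-MS/MS. Spectronaut label-free quantities were normalised to the global median, and values are average log2 ratios of fragment over vehicle from an unpaired t-test. Only proteins with ≥2 unique peptides were used.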

USP46 = USP46 (UniProt P62068)
Outline: as §1

USP47 = molecular target: T2, USP47 (UniProt Q96K76)
T2 sequence (whole entry): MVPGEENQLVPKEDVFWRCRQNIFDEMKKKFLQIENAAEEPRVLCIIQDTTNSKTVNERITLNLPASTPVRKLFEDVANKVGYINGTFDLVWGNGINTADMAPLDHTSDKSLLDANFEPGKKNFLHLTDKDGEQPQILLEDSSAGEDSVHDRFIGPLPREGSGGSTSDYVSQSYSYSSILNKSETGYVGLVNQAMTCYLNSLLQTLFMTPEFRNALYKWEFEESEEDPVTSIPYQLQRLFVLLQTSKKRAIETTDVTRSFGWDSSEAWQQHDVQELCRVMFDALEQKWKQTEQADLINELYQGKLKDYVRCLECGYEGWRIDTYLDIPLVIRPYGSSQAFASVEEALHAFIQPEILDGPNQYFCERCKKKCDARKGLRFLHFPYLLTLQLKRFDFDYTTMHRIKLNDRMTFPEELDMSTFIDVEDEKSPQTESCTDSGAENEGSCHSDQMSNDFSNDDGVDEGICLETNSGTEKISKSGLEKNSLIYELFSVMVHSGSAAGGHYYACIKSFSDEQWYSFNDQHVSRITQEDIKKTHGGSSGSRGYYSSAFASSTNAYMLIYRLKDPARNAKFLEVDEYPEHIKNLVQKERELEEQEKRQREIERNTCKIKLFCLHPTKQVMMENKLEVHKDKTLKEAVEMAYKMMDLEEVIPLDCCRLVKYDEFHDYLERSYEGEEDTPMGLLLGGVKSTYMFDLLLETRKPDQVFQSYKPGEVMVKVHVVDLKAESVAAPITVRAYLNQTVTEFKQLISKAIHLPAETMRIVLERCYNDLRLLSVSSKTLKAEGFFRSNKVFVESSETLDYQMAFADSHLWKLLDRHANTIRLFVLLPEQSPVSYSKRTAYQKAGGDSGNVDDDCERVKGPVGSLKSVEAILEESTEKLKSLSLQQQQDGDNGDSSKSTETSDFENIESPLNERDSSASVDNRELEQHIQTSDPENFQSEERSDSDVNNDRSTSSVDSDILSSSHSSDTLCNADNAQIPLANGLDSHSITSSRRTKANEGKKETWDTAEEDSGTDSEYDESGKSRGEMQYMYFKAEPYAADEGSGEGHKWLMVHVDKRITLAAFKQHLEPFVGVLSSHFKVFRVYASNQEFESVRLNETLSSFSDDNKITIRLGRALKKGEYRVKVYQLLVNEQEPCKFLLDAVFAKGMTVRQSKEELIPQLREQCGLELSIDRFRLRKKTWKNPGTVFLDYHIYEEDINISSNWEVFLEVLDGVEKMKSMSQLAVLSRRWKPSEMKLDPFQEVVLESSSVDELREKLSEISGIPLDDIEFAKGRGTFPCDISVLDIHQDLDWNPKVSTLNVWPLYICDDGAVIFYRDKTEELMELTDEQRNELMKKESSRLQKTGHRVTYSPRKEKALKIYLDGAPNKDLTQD
Outline: as §1

USP48 = molecular target: T3, USP48 (UniProt Q86UV5)
T3 sequence (whole entry): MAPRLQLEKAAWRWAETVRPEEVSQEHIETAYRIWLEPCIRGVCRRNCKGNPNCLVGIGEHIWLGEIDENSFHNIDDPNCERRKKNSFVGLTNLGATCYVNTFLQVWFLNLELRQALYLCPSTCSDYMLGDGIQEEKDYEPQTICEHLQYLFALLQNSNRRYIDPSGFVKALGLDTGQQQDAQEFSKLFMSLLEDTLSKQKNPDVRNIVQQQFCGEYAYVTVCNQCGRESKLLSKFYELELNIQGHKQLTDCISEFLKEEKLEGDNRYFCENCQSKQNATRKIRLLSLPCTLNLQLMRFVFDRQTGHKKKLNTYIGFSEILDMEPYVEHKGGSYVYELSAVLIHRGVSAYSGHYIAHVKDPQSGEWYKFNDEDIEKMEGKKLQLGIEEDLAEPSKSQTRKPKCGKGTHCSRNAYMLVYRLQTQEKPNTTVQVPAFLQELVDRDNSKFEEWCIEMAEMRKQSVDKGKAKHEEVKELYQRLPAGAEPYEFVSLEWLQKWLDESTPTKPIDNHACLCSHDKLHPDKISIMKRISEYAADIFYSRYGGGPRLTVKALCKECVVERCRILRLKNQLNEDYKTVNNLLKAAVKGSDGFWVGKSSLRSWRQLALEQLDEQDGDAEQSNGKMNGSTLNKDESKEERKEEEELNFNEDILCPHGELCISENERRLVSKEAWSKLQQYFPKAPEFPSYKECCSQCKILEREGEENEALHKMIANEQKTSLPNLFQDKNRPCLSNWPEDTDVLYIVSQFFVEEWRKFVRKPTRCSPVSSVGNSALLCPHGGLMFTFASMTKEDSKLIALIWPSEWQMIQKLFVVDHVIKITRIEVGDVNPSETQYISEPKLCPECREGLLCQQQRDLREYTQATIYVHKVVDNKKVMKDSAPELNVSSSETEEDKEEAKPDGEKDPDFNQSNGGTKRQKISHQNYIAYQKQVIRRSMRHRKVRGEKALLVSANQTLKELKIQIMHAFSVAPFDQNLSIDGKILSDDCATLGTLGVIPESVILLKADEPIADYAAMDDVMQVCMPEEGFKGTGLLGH
Outline: as §1

USP5 = molecular target: T4, USP5 (UniProt P45974)
T4 sequence (whole entry): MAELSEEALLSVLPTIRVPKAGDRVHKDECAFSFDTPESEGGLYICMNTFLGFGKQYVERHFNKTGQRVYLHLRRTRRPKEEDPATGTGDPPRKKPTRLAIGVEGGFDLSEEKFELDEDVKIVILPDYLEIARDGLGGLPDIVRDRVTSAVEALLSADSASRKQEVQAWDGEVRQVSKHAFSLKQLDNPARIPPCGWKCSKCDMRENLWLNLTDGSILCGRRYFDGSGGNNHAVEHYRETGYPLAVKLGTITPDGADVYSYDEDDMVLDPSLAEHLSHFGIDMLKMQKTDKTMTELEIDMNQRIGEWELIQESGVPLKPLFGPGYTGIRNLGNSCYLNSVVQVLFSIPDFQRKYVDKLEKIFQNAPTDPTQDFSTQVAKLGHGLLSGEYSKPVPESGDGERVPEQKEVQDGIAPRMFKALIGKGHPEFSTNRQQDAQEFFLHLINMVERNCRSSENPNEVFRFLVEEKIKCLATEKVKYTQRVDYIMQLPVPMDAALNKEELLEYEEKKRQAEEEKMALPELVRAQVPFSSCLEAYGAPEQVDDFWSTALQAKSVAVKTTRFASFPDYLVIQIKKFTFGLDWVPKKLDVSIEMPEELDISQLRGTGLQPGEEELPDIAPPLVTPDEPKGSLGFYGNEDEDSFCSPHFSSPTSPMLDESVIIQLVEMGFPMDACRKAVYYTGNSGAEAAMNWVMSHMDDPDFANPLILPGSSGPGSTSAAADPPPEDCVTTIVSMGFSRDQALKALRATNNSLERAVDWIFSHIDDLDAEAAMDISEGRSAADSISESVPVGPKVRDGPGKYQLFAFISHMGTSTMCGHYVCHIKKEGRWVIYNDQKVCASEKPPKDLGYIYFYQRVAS
Outline: as §1

USP54 = USP54 (UniProt Q70EL1)
Outline: as §1

USP7 = USP7 (UniProt Q93009)
Outline: as §1

USP8 = molecular target: T5, USP8 (UniProt P40818)
T5 sequence (whole entry): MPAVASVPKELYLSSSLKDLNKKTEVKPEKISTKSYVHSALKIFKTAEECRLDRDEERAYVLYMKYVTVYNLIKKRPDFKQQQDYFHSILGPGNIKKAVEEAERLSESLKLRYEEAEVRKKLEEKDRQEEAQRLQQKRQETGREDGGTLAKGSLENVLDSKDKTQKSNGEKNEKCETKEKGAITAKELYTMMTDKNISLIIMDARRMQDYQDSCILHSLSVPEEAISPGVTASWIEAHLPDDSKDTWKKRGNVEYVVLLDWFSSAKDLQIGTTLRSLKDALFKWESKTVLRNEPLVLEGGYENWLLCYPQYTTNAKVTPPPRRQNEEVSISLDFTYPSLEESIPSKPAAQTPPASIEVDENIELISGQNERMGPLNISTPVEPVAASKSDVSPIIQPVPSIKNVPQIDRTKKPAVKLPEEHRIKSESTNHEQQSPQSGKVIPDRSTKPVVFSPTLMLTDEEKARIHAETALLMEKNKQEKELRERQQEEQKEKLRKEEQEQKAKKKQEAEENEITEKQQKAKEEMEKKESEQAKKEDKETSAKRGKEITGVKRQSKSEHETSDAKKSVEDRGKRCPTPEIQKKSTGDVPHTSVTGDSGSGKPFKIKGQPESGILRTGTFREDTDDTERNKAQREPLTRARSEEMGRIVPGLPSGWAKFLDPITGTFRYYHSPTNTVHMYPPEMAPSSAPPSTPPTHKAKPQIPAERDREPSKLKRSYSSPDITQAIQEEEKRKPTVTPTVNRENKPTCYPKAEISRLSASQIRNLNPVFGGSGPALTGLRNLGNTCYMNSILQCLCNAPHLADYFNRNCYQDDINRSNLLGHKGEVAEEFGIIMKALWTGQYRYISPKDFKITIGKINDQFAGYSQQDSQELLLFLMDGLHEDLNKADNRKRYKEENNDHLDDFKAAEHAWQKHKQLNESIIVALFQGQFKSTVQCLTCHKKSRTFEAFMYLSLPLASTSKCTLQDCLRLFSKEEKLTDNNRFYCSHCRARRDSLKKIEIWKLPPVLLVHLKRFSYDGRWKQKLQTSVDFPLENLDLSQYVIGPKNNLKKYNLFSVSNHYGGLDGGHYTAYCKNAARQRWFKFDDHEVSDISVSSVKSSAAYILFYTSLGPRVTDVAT
Outline: as §1

Measured: log2 ratio of Biotin-Ahx-Ub-VS probe labelling

Chain of USP46 (P62068 whole entry): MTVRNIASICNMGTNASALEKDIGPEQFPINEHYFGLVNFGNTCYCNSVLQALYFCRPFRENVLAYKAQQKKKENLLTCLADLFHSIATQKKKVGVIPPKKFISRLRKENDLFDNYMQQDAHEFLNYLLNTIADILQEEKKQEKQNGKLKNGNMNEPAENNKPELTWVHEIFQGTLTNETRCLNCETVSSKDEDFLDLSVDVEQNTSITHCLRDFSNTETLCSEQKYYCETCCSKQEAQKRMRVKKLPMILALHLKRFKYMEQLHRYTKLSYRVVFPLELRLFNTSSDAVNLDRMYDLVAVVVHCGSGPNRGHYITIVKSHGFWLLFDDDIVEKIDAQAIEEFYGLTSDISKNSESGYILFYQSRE
Chain of USP7 (Q93009 whole entry, looked up): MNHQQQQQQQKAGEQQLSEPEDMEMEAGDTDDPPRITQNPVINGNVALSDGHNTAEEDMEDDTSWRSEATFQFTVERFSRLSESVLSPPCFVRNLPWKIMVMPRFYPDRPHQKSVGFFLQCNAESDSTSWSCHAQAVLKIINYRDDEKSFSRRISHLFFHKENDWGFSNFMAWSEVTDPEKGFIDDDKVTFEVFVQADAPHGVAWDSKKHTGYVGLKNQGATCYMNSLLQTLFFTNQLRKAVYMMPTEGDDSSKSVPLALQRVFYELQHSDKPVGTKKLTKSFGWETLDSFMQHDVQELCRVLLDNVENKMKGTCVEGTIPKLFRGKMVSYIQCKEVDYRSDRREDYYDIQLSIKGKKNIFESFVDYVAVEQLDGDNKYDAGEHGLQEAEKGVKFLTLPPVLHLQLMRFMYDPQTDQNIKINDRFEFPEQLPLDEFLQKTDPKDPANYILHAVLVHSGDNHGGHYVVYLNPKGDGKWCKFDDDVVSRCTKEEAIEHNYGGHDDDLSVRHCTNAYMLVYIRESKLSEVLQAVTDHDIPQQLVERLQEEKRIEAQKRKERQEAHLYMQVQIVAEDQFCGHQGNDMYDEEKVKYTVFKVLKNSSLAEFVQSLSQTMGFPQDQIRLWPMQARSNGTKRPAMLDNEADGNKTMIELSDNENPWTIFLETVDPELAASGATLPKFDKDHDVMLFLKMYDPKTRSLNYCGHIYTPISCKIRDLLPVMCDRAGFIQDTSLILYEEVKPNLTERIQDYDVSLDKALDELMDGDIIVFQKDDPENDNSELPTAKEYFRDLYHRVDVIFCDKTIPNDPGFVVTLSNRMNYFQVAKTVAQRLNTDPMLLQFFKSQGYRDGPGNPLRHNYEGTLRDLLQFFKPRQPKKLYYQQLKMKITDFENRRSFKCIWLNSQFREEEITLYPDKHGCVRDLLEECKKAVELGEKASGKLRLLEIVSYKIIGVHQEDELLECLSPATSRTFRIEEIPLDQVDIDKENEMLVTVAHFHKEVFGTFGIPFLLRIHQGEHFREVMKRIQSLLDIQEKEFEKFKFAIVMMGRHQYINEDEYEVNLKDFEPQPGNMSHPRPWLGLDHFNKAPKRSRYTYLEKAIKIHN
Chain of USP54 (Q70EL1 whole entry): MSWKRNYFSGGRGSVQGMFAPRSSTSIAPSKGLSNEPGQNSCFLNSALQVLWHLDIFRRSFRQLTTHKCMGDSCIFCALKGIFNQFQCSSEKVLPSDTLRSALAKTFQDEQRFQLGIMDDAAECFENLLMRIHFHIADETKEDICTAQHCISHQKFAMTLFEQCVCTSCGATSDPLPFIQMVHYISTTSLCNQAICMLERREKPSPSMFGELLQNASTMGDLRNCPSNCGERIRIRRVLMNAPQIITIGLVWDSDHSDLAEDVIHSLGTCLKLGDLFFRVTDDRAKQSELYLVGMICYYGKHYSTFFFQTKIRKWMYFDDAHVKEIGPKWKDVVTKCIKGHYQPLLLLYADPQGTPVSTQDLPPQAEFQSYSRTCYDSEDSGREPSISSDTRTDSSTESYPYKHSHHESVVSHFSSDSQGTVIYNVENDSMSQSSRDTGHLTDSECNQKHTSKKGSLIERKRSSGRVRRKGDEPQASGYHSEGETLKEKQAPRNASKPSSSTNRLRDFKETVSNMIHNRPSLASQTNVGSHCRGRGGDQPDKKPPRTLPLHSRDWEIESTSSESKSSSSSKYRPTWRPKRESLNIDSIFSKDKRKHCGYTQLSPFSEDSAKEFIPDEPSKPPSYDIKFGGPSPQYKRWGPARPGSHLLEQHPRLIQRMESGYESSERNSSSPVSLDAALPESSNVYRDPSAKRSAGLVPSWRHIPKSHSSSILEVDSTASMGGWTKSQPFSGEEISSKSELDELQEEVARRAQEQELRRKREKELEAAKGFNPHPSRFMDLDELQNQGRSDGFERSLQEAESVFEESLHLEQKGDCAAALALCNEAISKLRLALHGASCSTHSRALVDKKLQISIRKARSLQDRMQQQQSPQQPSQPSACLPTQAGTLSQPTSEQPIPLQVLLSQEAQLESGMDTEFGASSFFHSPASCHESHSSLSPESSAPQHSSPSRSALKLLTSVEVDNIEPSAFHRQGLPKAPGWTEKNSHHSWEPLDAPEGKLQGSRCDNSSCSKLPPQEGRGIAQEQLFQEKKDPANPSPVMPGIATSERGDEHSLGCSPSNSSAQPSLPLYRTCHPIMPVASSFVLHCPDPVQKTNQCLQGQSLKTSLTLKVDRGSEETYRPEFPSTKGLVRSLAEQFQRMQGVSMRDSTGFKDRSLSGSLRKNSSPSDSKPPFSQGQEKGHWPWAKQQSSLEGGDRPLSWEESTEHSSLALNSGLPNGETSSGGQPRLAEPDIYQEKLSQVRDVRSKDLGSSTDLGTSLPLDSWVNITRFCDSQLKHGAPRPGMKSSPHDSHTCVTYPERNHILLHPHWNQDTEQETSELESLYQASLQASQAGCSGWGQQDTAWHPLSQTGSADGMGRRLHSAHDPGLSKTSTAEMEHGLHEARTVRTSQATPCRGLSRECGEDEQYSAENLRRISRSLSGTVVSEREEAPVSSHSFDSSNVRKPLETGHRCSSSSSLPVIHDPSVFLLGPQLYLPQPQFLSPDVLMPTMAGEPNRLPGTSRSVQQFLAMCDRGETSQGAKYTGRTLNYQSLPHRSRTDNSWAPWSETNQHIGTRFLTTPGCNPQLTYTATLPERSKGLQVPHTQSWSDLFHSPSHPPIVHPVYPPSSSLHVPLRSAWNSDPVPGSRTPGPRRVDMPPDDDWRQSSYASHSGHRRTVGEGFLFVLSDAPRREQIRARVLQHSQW

Cc1cccc(N(CCC#N)C(=O)CCl)c1C
inactive: USP42 0.0225 | USP46 0.0197 | USP47 -0.354 | USP48 -0.0383 | USP5 0.289 | USP54 0.431 | USP7 -0.47 | USP8 0.0891
